Assay results published in PubChem BioAssay (EPA / NIEHS).
Results filed as inconclusive are left out. Active and inactive are the calls of the source. The calls were made as follows, unless noted: active = hit-call score of the fitted dose curve at least 0.9, where 1 is the maximum; inactive = score below 0.9.

Experiments:
[1] = CCTE_Shafer_MEA_acute_spike_number: CCTE's Neural Acute Assay for Total Number of Spikes, Shafer Lab (AID 2284008);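 as to AC50: curve fitted for decrease in spike count so AC50 reflects inhibitors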
How it was run: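 Rat cortical cultures, DIV 13/15, 37 C. 40 min baseline rec, cpd 0.03-40 uM, 40 min post-dose rec. Band-pass 300-5000 Hz, spike threshold 8x rms; % change in spike count per well, DMSO neg ctrl, loss-of-signal fit.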

[2] = CCTE_Shafer_MEA_acute_firing_rate_mean: CCTE's Neural Acute Assay for Mean Firing Rate, Shafer Lab (AID 2284009);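 also: analyzed for loss of signal so actives lower firing rate relative to DMSO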
How it was run: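 Spontaneous spiking of primary rat cortical networks, DIV 13/15, 37 C. Compound 0.03-40 uM, n ≥3 wells; 40 min baseline vs 40 min treated. Endpoint fitted in loss-of-signal direction against DMSO.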

[3] = CCTE_Harrill_HTTr_Viability_MCF7: CCTE's 6-hour Cell Viability Assessment for the High-Throughput Transcriptomics (HTTr) Platform, in MCF-7 cells cultured in DMEM + 10% fetal bovine serum, Harrill Lab (AID 2284010)
How it was run: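 PI exclusion, high-content imaging; 8-pt dilution series, 6 h exposure; bidirectional fit vs DMSO (neg. ctrl/baseline); gain of signal = loss of membrane integrity.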

[4] = CCTE_Harrill_HTTr_Apoptosis_MCF7: CCTE's 6-hour Apoptosis Assessment for the High-Throughput Transcriptomics (HTTr) Platform, in MCF-7 cells cultured in DMEM + 10% fetal bovine serum, Harrill Lab (AID 2284011)
How it was run: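 Read-out: CellEvent Caspase 3/7 Green signal by high content imaging, gain-of-signal indicating apoptosis. MCF-7 cells, DMEM + 10% FBS, eight-point dilution series, 6 h exposure. Curves fitted bidirectionally relative to DMSO negative control.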

[5] = CCTE_Shafer_MEA_acute_burst_number: CCTE's Neural Acute Assay for Single-Electrode Bursts, Shafer Lab (AID 2284013)
How it was run: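 Burst totals were derived with adaptive spike detection (8x rms threshold) on filtered signals from rat cortical cultures; change relative to pre-treatment baseline after 40-min compound exposure (0.03-40 uM) was fitted in the negative direction against DMSO.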

[6] = CCTE_Shafer_MEA_acute_burst_duration_mean: CCTE's Neural Acute Assay for Mean Burst Duration, Shafer Lab (AID 2284014);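 also: hits are decreases in mean burst duration relative to DMSO controls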
How it was run: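 Acute exposure of mature rat cortical networks (DIV 13 or 15) grown on microelectrode arrays to 0.03-40 uM compound. Mean burst duration compared with the 40-min pre-dose baseline over a 40-min post-dose recording at 37 C.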

[7] = CCTE_Shafer_MEA_acute_per_burst_spike_number_mean: CCTE's Neural Acute Assay for Average Number of Spikes Per Burst, Shafer Lab (AID 2284015);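 also: hits are decreases in mean spikes per burst versus baseline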
How it was run: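 We recorded spontaneous network firing of rat cortical neurons for 40 min before and 40 min during exposure to compound at 0.03-40 uM, at 37 C. Spikes were detected adaptively at 8x rms noise, and the change in average spikes per burst was fitted against DMSO.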

[8] = CCTE_Shafer_MEA_acute_interburst_interval_mean: CCTE's Neural Acute Assay for Mean Interburst Interval, Shafer Lab (AID 2284016);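 also: percent change of mean interburst interval versus each well's own pre-dose baseline; curves fitted for decrease in interburst interval relative to DMSO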
How it was run: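 MEA recording of spontaneous network bursting in primary rat cortical cultures; mean interburst interval was compared before and after a 40-min compound exposure (0.03-40 uM) and expressed as percent change, relative to DMSO.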

[9] = CCTE_Shafer_MEA_acute_burst_percentage_mean: CCTE's Neural Acute Assay for Percentage of Spikes in a Burst, Shafer Lab (AID 2284017);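 as to AC50: curve fitted for loss of signal so potency reflects decreased burst percentage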
How it was run: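 Compounds were tested at 0.03-40 uM on primary rat cortical neuron networks grown over microelectrodes, with at least three wells per compound. Spontaneous firing was recorded for 40 min before and 40 min after dosing, and the change in burst percentage was computed per well.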

[10] = CCTE_Shafer_MEA_acute_burst_percentage_std: CCTE's Neural Acute Assay for Standard Deviation of Burst Percentage, Shafer Lab (AID 2284018);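 also: fitted in the negative direction so actives lower burst percentage SD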
How it was run: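 Primary rat cortical neurons on 16-electrode MEA wells were recorded 40 min at baseline (DIV 13 or 15), then 40 min after compound (0.03-40 uM), at 37 C. Well value is SD across electrodes of spikes-in-bursts/total spikes; endpoint is percent change, DMSO-referenced.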

[11] = CCTE_Shafer_MEA_acute_per_network_burst_spike_number_mean: CCTE's Neural Acute Assay for Average Number of Spikes in a Network Burst, Shafer Lab (AID 2284019);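 as to AC50: curve fitted for loss of signal so actives reduce spikes per network burst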
How it was run: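 Acute exposure of rat primary cortical networks (DIV 13/15) on MEAs; adaptive spike detection at 8x rms noise, 37 C. Percent change in spikes per network burst after 40 min with compound (0.03-40 uM), negative direction vs DMSO.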

[12] = CCTE_Harrill_HTTr_CellCount_MCF7: CCTE's Cell Proliferation Assessment for the High-Throughput Transcriptomics (HTTr) Platform, Harrill Lab (AID 2284012; active = hit-call score of the fitted dose curve at least 0.9, where 1 is the maximum;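 also: count of Hoechst-stained nuclei per well by high-content imaging in MCF-7 cells; cells exposed to compound for six hours; intended direction is loss of nuclei count meaning fewer cells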)
How it was run: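 Readout: Hoechst nuclear count by high-content imaging. MCF-7, 8-point dilution series, 6 h exposure. Bidirectional fit vs DMSO baseline.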

[13] = CCTE_Simmons_MITO_basal_resp_rate: CCTE's HepG2 Seahorse XF Respirometric Screening Assay at Basal Respiratory State, Simmons Lab (AID 2284001); details: actives raise or lower the signal
How it was run: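 Readout is oxygen consumption rate after test compound injection, measured by Seahorse XF in HepG2 cells. Seven concentrations from 125 nM up to 100 uM final are tested, and activity in either direction is fitted against DMSO.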

[14] = CCTE_Simmons_MITO_max_resp_rate: CCTE's HepG2 Seahorse XF Respirometric Screening Assay at Maximal Respiratory State [uncoupled], Simmons Lab (AID 2284002); details: actives raise or lower the signal
How it was run: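 HepG2, Seahorse XF96, maximal OCR post-FCCP. Cpd 125 nM–100 uM final (7 conc), n=3 biological. Kinetic reads every 6 min (3 min mix/3 min measure) over 72 min; fit bidirectional vs DMSO.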

[15] = target: Nucleoli Translocation, AR (gene 367) (UniProt P10275); assay: UPITT_HCI_U2OS_AR_TIF2_Nucleoli_Antagonist: University of Pittsburgh U2OS Androgen Receptor-Transcriptional Intermediary Factor 2 (AR-TIF2) Antagonism High Content Imaging Assay for Nucleoli Translocation (AID 2283997; active = hit-call score of the fitted dose curve at least 0.9, where 1 is the maximum)
Chain of Nucleoli Translocation, AR (gene 367) (P10275 whole entry, looked up): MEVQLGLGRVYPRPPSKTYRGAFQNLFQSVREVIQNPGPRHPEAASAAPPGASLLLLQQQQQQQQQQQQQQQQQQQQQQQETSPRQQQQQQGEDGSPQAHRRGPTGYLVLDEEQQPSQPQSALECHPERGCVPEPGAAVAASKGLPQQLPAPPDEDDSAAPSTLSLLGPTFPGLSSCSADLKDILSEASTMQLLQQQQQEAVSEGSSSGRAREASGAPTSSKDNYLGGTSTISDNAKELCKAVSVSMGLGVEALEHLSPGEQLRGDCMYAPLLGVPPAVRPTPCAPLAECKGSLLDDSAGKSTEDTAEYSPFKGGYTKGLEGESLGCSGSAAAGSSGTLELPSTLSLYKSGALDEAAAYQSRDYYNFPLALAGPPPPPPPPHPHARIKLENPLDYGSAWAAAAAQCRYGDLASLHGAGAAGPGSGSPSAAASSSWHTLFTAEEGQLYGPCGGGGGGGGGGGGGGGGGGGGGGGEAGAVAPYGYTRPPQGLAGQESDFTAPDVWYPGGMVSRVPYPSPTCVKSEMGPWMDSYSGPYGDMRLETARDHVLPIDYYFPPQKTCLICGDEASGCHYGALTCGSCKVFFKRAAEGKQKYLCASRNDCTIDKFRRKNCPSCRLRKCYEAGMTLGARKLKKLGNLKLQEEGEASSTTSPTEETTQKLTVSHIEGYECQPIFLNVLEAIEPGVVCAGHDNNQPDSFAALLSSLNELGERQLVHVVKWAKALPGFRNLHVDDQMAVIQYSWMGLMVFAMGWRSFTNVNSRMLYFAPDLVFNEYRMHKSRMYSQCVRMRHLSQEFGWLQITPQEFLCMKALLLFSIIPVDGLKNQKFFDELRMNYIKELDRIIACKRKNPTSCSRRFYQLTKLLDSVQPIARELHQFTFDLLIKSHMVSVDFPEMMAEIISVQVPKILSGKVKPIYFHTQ
How it was run: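 An antagonist-mode imaging screen: engineered U2OS (AR-RFP, TIF2-GFP) exposed to 20 uM compound, 0.2% DMSO. Activity reflects nucleolar red fluorescence change relative to DHT baseline.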

[16] = target: Ratio of Nucleoli Translocation and Cytoplasm, AR (gene 367) (UniProt P10275); assay: UPITT_HCI_U2OS_AR_TIF2_Nucleoli_Cytoplasm_Ratio_Antagonist: University of Pittsburgh U2OS Androgen Receptor-Transcriptional Intermediary Factor 2 (AR-TIF2) Antagonism High Content Imaging Assay for Ratio of Nucleoli Translocation and Cytoplasm (AID 2283999; active = hit-call score of the fitted dose curve at least 0.9, where 1 is the maximum;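 also: antagonists lower the DHT-driven ratio of nucleolar to cytoplasmic red signal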)
Chain of Ratio of Nucleoli Translocation and Cytoplasm, AR (gene 367) (P10275 whole entry, looked up): as above
How it was run: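 Read-out is the ratio of nucleolar to cytoplasmic AR-RFP fluorescence, imaged by high-content microscopy in U2OS cells coexpressing TIF2-GFP. Single-point 20 uM screen, triplicate confirmation, then 0.195–50 uM dose response; activity referenced to DHT baseline.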

DIO1 (gene 1733) = assay: CCTE_GLTED_hDIO1: CCTE's human Deiodinase 1 (DIO1) Inhibition Assay, Great Lakes Toxicology and Ecology Division (GLTED) Lab (AID 2283987; active = hit-call score of the fitted dose curve at least 0.9, where 1 is the maximum;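 also: isolated human DIO1 enzyme in a cell-free setup rather than cells; enzyme activity read as free iodide liberated from substrate via Sandell-Kolthoff colorimetry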)
How it was run: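 Steps: human DIO1 enzyme plus test chemical, 3 h incubation; free iodide then quantified in a second Sandell-Kolthoff step by absorbance. DMSO served as negative control and baseline.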

[17] = target: Nucleoli Translocation, AR (gene 367) (UniProt P10275); assay: UPITT_HCI_U2OS_AR_TIF2_Nucleoli_Agonist: University of Pittsburgh U2OS Androgen Receptor-Transcriptional Intermediary Factor 2 (AR-TIF2) Agonism High Content Imaging Assay for Nucleoli Translocation (AID 2283998; active = hit-call score of the fitted dose curve at least 0.9, where 1 is the maximum)
How it was run: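 RFP-AR / GFP-TIF2 cells; cpds diluted in serum-free medium; single-point screen 20 uM final (0.2% DMSO), actives confirmed in triplicate; conc-response 0.195–50 uM final (0.5% DMSO). Readout: nucleolar red fluorescence, positive direction vs DMSO.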

[18] = CCTE_Harrill_HTTr_Apoptosis_PRF_DMEM_6hr: (Pilot) CCTE's 6-hour Apoptosis Assessment for the High-Throughput Transcriptomics (HTTr) Platform, in MCF-7 cells cultured phenol red-free DMEM + 10% charcoal-stripped fetal bovine serum, Harrill Lab (AID 2283984)
How it was run: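 Caspase-3/7 activity (CellEvent Green) read by high-content imaging 6 h after dosing, eight concentrations. Cells: MCF-7, phenol red-free DMEM with 10% charcoal-stripped serum. Curves fit both directions against DMSO.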

[19] = CCTE_Harrill_HTTr_Apoptosis_PRF_DMEM_24hr: (Pilot) CCTE's 24-hour Apoptosis Assessment for the High-Throughput Transcriptomics (HTTr) Platform, in MCF-7 cells cultured in phenol red-free DMEM + 10% charcoal-stripped fetal bovine serum, Harrill Lab (AID 2283986)
How it was run: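 Eight concentrations tested for 24 h on MCF-7 grown in charcoal-stripped serum, phenol red-free DMEM. High content imaging of CellEvent Caspase 3/7 Green signal gives apoptosis read-out, fitted both ways relative to DMSO.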

Measured: AC50

O=C(O)c1ccccc1C(c1ccc(O)cc1)c1ccc(O)cc1
active: [9] 20 µM | [11] 20 µM
inactive: [1] | [2] | [3] | [4] | [5] | [6] | [7] | [8] | [10]

CC(=O)NC1(c2cccc(F)c2)CCN(CC[C@@]2(c3ccc(Cl)c(Cl)c3)CN(c3ccccc3)C(=O)CO2)CC1
inactive: [3] | [4] | [12] | [7] | [8] | [11]
active: [1] 1.47 µM | [2] 1.47 µM | [5] 1.24 µM | [6] 1.04 µM | [9] 8.94 µM | [10] 20 µM

CCc1nn(C2CCCCC2)c2cc(C3(C#N)CCC(C(=O)O)CC3)ccc12 (stereo not drawn)
inactive: [3] | [4] | [12]
active: [13] 15.6 µM | [14] 25 µM

CCCCC[C@H](O)CC(=O)CCc1ccc(O)c(OC)c1
inactive: [15] | [16] | [3] | [4] | [12]

CCCCCCCCCCCCc1ccccc1S(=O)(=O)O
active: DIO1 (gene 1733) 96.3 µM | [15] 83 µM | [17] 90.7 µM
inactive: [16] | [1] | [2] | [3] | [4] | [5] | [6] | [7] | [8] | [9] | [10] | [11]

CC[C@H](c1ccc(O)cc1)[C@@H](CC)c1ccc(O)cc1
inactive: [16] | [1] | [2] | [3] | [4] | [5] | [6] | [7] | [8] | [9] | [10] | [11]
active: [15] 50 µM | [17] 50 µM | [13] 20.8 µM | [14] 30 µM

N#C[C@@H]1CC(F)(F)CN1C(=O)CNC1CC2CCC(C1)N2c1ncccn1 (stereo partly drawn)
inactive: [15] | [17] | [16] | [3] | [4]

CCC(=C(c1ccc(O)cc1)c1ccc(OCCN(C)C)cc1)c1ccccc1
inactive: [15] | [16] | [1] | [2] | [3] | [12] | [5] | [8] | [10] | [11]
active: [18] 76.1 µM | [19] 80.8 µM | DIO1 (gene 1733) 46.5 µM | [17] 22.5 µM | [4] 35.7 µM | [6] 23 µM | [7] 21 µM | [9] 20.6 µM

CCCOC(=O)c1ccc(O)cc1
inactive: [14] | [3] | [4] | [12]
active: [13] 35.8 µM

Oc1cc2ccccc2c2ccccc12
inactive: [17] | [14] | [1] | [2] | [4] | [12] | [5] | [6] | [7] | [8] | [9] | [10] | [11]
active: [15] 3.25 µM | [16] 3.08 µM | [13] 28.6 µM | [3] 9.92 µM

CC(=O)CC(C)(C)O
inactive: [15] | [17] | [16] | [3] | [4] | [12]

OC1CCC(C2CCCCC2)CC1 (stereo not drawn)
inactive: [14] | [3] | [4] | [12] | [5] | [6] | [7] | [8] | [10] | [11]
active: [13] 50 µM | [1] 20 µM | [2] 20 µM | [9] 27.3 µM

O=c1c(-c2ccc(O)cc2)coc2cc(O)ccc12
active: DIO1 (gene 1733) 17.2 µM | [1] 3.28 µM | [11] 4.06 µM
inactive: [15] | [2] | [3] | [4] | [12] | [5] | [6] | [7] | [8] | [9] | [10]

CCc1ccc(CCOc2ccc(CC3SC(=O)NC3=O)cc2)nc1 (stereo not drawn)
inactive: [1] | [2] | [3] | [4] | [12] | [5] | [6] | [7] | [8] | [9] | [10] | [11]

CC(C)(C)CC(C)(C)c1ccc(O)c(-n2nc3ccccc3n2)c1
inactive: [3] | [4]

CCCCC(CC)COC(=O)CCCCC(=O)OCC(CC)CCCC (stereo not drawn)
inactive: [3] | [4] | [12]

CC(C)(C)c1cc(C(C)(C)C)c(O)c(C(C)(C)C)c1
inactive: [1] | [2] | [5] | [6] | [7] | [8] | [9] | [10] | [11]

CCCCCCC(=O)O
inactive: [3] | [4] | [12]

COC(=O)CCCCC(=O)OC
inactive: [3] | [4] | [12]

OCCC(F)(F)C(F)(F)C(F)(F)C(F)(F)C(F)(F)C(F)(F)F
inactive: [3] | [4] | [12]
